Hit rate of the full screen: of about 63,000 compounds, about 1,100 (1.7%) were called active. Rule as the data show it: active = cytotoxicity above about 50%; inactive = the rest. Shown is part of a subset that was picked to be rich in actives. Measured potencies and affinities stand elsewhere.

This assay can be described thus: cytotoxicity in HPDE-C7 cells, cell-based, fluorescence, HTS (AID 430).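 Also: cells exposed to compound for 48 hours before viability readout; 0% = vehicle and 100% = reference cytotoxic drug.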 Conditions: HPDE-C7 pancreatic duct cells viability, at 10 µM, hits give high values.
As for `CCOC(=O)C1CCN(C(=O)c2cc(S(=O)(=O)N3CCOCC3)c(Cl)cc2Cl)CC1`, the cytotoxicity was 3.3% (inactive).

Take `O=C(c1ccc2ccccc2c1)N1CCN(c2ccc(O)cc2)CC1`: the cytotoxicity was 50.3% (active).

For `CCCCCc1c(C)nc(Nc2nc(C)c3cc(OC)ccc3n2)[nH]c1=O`, the cytotoxicity was -0.5% (inactive).

Take `O/N=C(\Cc1cscn1)c1ccc(O)cc1O`: the cytotoxicity was -6.8% (inactive).

On to `CC1Cc2cc(C(=O)O)ccc2O1` (centres undefined), for which the cytotoxicity is -26.7% (inactive).

Take `Cn1c(C(=O)OCC(=O)NCc2cccs2)cc2sccc21`: the cytotoxicity was 9.4% (inactive).

In the case of `CCOC(=O)CCC(=O)Nc1ccc(S(=O)(=O)N2CCCC2)cc1`, the cytotoxicity is -1.2% (inactive).

In the case of `CCOC(=O)c1ccc2ncc(C(=O)OCC)c(NCCCN3CCOCC3)c2c1`, the cytotoxicity is 3% (inactive).

For `O=C(c1cccs1)N1CCN(S(=O)(=O)N2CCOCC2)CC1`, the cytotoxicity was -21.3% (inactive).

As for `CCCCOC(=O)C1Cc2ccccc2C(=O)O1` (centres undefined), the cytotoxicity was -4.8% (inactive).

Take `O=C(Nc1ccc(Cl)c(Cl)c1)N1CCSC1c1ccco1` (centres undefined): the cytotoxicity was 62.5% (active).

As for `COc1ccc(C(=O)OCC(=O)NCc2ccco2)cc1OC`, the cytotoxicity was -14.8% (inactive).

For the compound `CCOCCCNC(=O)C(Cc1ccccc1)NC(=O)c1ccco1` (centres undefined), the cytotoxicity was -8.1% (inactive).

For the compound `O=c1c2ccccc2oc2ncccc12`, the cytotoxicity is -24.9% (inactive).

On to `CCOC(=O)CSC1=C(C#N)C(c2ccc(Cl)cc2)CC(=O)N1` (centres undefined), for which the cytotoxicity was -16% (inactive).

Consider `CC(C)c1nnc(NC(=O)Cc2cccs2)s1`, for which the cytotoxicity is 1.9% (inactive).

Consider `COc1ccccc1S(=O)Cc1ccc(C(=O)NC2CCCC2)o1` (centres undefined), for which the cytotoxicity was -13.2% (inactive).

In the case of `CCCNC(=O)c1[nH]c(C)c(C(C)=O)c1C`, the cytotoxicity is 2% (inactive).

Consider `N#Cc1c(-c2ccco2)nc(SCc2ccc(F)cc2)[nH]c1=O`, for which the cytotoxicity is 54.3% (active).

Turning to `COCCCn1c2nc3ccccc3nc2c2c(=O)n(Cc3ccccc3Cl)cnc21`, the cytotoxicity was -8.1% (inactive).

As for `Cc1cccc(OCC(=O)Nc2cc(C)ccc2O)c1`, the cytotoxicity was -6% (inactive).

For the compound `Cc1nnc2sc(-c3csc4c3CCCC4)nn12`, the cytotoxicity was -4.3% (inactive).

As to `CN(C)c1ccc(-c2nn3c(-c4ccc(Cl)cc4Cl)nnc3s2)cc1`, the cytotoxicity is 60.2% (active).

On to `COc1ccc(S(=O)(=O)NCCSc2ccc(C)cc2)cc1OC`, for which the cytotoxicity is 12.8% (inactive).

For the compound `Cc1ccc(NC(=O)c2cnn(-c3ccccc3)c2NC(=O)c2ccco2)cc1C`, the cytotoxicity is 1.7% (inactive).

As to `c1nc(NCCN2CCOCC2)c2sc3nc(N4CCOCC4)c4c(c3c2n1)CCC4`, the cytotoxicity was 16.6% (inactive).

On to `O=C(Cc1cn2ccsc2n1)Nc1cccc2cnccc12`, for which the cytotoxicity is 11.4% (inactive).

For `CCOc1ccc(-c2nnc3n2N=C(c2ccc(OC)cc2)CS3)cc1`, the cytotoxicity was 0.1% (inactive).

With `CC1CCN(S(=O)(=O)c2ccc(NC(=O)c3cccs3)cc2)CC1`, the cytotoxicity is 19.6% (inactive).

Take `COc1cc(C2=NOC(C(=O)Nc3ccc(C)cc3)C2)cc(OC)c1OC` (centres undefined): the cytotoxicity was -9.2% (inactive).

For the compound `CC(C)CN(C#N)c1nc(N2CCOCC2)nc(N2CCOCC2)n1`, the cytotoxicity was 6.3% (inactive).

Regarding `Cc1c(C(=O)Nc2cccc(Cl)c2)oc2ccc(S(=O)(=O)N3CCC4(CC3)OCCO4)cc12`, the cytotoxicity is 55.3% (active).

Consider `O=C(Nc1ccon1)c1ccc2c(c1)OCO2`, for which the cytotoxicity was -3.5% (inactive).

Turning to `Cc1cccc2cc3c(nc12)SC(=NCC1CCCO1)N(Cc1ccco1)C3` (centres undefined), the cytotoxicity is 53.7% (active).

With `CCn1c(-c2c[nH]c3ccccc23)n[nH]c1=S`, the cytotoxicity is 6.5% (inactive).

For the compound `COc1ccc(C2NC(=O)c3n[nH]c(C)c32)c(OC)c1` (centres undefined), the cytotoxicity was 4.3% (inactive).

Take `CCc1cc2c(N3CCCCC3)ncnc2s1`: the cytotoxicity was -21.8% (inactive).

Consider `CCOC(=O)C1=C(CSc2nc3c(cc2C#N)CCC3)OC(N)=C(C#N)C1c1ccccc1` (centres undefined), for which the cytotoxicity is 101% (active).

As for `Cc1ccc(C(N)=O)cc1S(=O)(=O)Nc1cccc(C)c1C`, the cytotoxicity was 18.4% (inactive).

Turning to `O=C(Nc1ccc(N2CCN(C(=O)c3ccco3)CC2)c(Cl)c1)c1c(F)c(F)c(F)c(F)c1F`, the cytotoxicity is 56% (active).

`COc1ccc(CCC(C(O)C(F)(F)F)S(=O)c2ccccc2)cc1` (centres undefined): the cytotoxicity was -3.4% (inactive).

With `O=C(NCc1ccc2c(c1)OCO2)c1ccc2c(=O)n(C3CCCC3)c(=O)[nH]c2c1`, the cytotoxicity is 2.7% (inactive).

On to `COc1ccccc1C(=O)Nc1nnc(-c2ccc(F)cc2)o1`, for which the cytotoxicity is 4.1% (inactive).

For `Cc1ccc(CCNC(=O)C2CCCN(c3nc4ccccc4o3)C2)cc1` (centres undefined), the cytotoxicity is -18% (inactive).

In the case of `Cc1c(Br)c(C(F)(F)F)nn1CC(=O)NCC1CCCO1` (centres undefined), the cytotoxicity was -17.2% (inactive).

Consider `CCOC(=O)CNS(=O)(=O)CCN1C(=O)c2ccccc2C1=O`, for which the cytotoxicity is -14.2% (inactive).

Take `CCOc1ccc(NS(=O)(=O)c2ccc3c(c2)CCN3C(=O)CCC(=O)O)cc1`: the cytotoxicity was -5.5% (inactive).

Take `N#Cc1nc(COc2ccc(-c3ccccc3)cc2)oc1NCc1cccnc1`: the cytotoxicity was 61.9% (active).

With `O=c1c(-c2ccccc2)coc2c(CN3CCCC3)c(O)ccc12`, the cytotoxicity was 5.3% (inactive).

With `CC(=O)O[C@@]12CO[C@@H]1C[C@H](O)[C@@]1(C)C(=O)[C@H](O)C3=C(C)[C@@H](OC(=O)[C@H](O)[C@@H](NC(=O)OC(C)(C)C)c4ccccc4)C[C@](O)([C@@H](OC(=O)c4ccccc4)[C@H]21)C3(C)C`, the cytotoxicity was 51.5% (active).

Regarding `CCOC(=O)Cn1c(=O)oc2cc(S(=O)(=O)N3CCCc4ccccc43)ccc21`, the cytotoxicity is 3.6% (inactive).

As to `CCn1c2ccccc2c2nnc(SCC(=O)NC(C(=O)OC)C(C)C)nc21` (centres undefined), the cytotoxicity is 0.5% (inactive).

`CC(=O)CSc1ncnc2nc[nH]c12`: the cytotoxicity was 5.4% (inactive).

In the case of `COc1cc(C(=O)Oc2c(CN3CCOCC3)cc(Cl)c3cccnc23)cc(OC)c1OC`, the cytotoxicity is 29% (inactive).

For the compound `CN(CCc1ccccn1)Cc1ccc(Cl)cc1`, the cytotoxicity was -13.4% (inactive).

Regarding `CCOC(=O)CSC1=C(C#N)C(c2ccc(C)s2)CC(=O)N1` (centres undefined), the cytotoxicity is 54.7% (active).

With `Cc1cccc(-c2nnc(-c3ccc(N)cc3)o2)c1`, the cytotoxicity was -2% (inactive).

As for `CCCCCCOc1ccc(C(=O)n2cnc(N)n2)cc1`, the cytotoxicity is 71.3% (active).

Turning to `Cc1[nH]c2ccc(-c3nnc(SCC(=O)N4CCCc5ccccc54)o3)cc2c1C`, the cytotoxicity was -10.5% (inactive).

The record behind these values is PubChem BioAssay AID430 (Sanford-Burnham Center for Chemical Genomics, 2006).
